# Experimental data: ChEMBL document CHEMBL3988442, “University of Dundee, Small-Polar-MMV Screening Library” (2021)
# Screen size: about 48,000 compounds; about 13,000 (27%) showed an effect of 50% or more. The list shows a part of the results.
# System: Wolbachia pipientis
# Assay: Anti-Wolbachia Cell-Based Screen
# Format: functional
# Set-up: scale not given: in the data most compounds retested in dose-response had high values
# Conditions: 5 µM
row,Compound,Percent Effect [%]
1,Nc1no[n+]([O-])c1C(=O)NCc1ccccn1,131.2
2,Cc1cccc(N2N=C(C(=O)NC(C)CCc3ccco3)CCC2=O)c1 (stereo not given),5.008
3,CCc1nc(NC(=O)NCCc2cscn2)nn1C,-7.78
4,CC(C)N(C)C(=O)C1=NOC2(CCN(C(=O)c3cccn3C)C2)C1 (stereo not given),84.53
5,CCc1csc(CCNC(=O)CC2CCN(C(C)C)CC2)n1,8.427
6,Cn1cc(CN2CCc3c(cnc(-c4ccccc4)c3C(=O)O)C2)cn1.O=C(O)C(F)(F)F.O=C(O)C(F)(F)F,-3.13
7,CN(C)CCNc1c(-c2ccccc2)c(=O)c1=O,102.6
8,CC(C)CC(NCc1cscn1)c1ccccn1 (stereo not given),95.9
9,CCCN(Cc1cccnc1)C(=O)C1CCCN(C)C1 (stereo not given),-0.4884
10,CN1CCN(Cc2cnc(S(=O)(=O)CC3CC3)n2CC2CCCO2)CC1 (stereo not given),-10.61
11,CCn1nc(C)cc1C(=O)N1C[C@@H]2C[C@@H](c3nc(C)cs3)O[C@@H]2C1,100.8
12,CN(C)c1ccc(NC(=O)N2CCc3sccc3C2)cn1,-14.46
13,O=C(c1ccc2cc[nH]c2c1)N1CCC(Nc2cccnn2)CC1,107.6
14,Cn1[nH]c(C2CC2)c(-c2ccc3c(c2)OCO3)c1=N,-0.9629
15,CC1(C(=O)N2CCOCC2)CNCCO1.Cl (stereo not given),81.13
16,Cc1cnc(N2CCC(c3ccncc3)CC2)nc1-c1ccnn1C,-32.29
17,NC(=O)C1CCN(CC(=O)NCCc2c(F)cccc2F)CC1,-5.279
18,CC(Cn1cccn1)NCc1nc(-c2ccc3c(c2)OCO3)no1 (stereo not given),-6.149
19,CC(C)(C)N1CC(C(=O)NCc2nc(C3CCCCC3)no2)CC1=O (stereo not given),-1.29
20,CCN(Cc1cccc(C)c1)Cc1nc2c(cnn2C)c(=O)[nH]1,145.1
21,CNC(=O)CN1CCC(NC(=O)Cc2ccccc2OC(C)C)CC1,-20.84
22,CCc1ccc(CN2CCCC(c3nn(C)c(=O)n3CC)C2)nc1 (stereo not given),20.88
23,O=C(c1ccc(-n2cnnc2)cc1Cl)N1CCCC(O)(CO)CC1 (stereo not given),1.549
24,COC(=O)CNC(=O)N1CCN(c2nc3ccccc3n2C)CC1,124.8
25,Cn1nc(CNC(=O)c2ccc(Cl)cc2)c2c1CCOC2,-28.17
26,COc1ccc(CNC(C)c2cn[nH]c2C)cc1 (stereo not given),2.524
27,CCN(Cc1nccn1C)C(=O)c1ccc(NCc2cnn(C)c2)nc1,-21.14

row,Compound,Percent Effect [%]
1,CCn1ccnc1CN1CCN(CC(O)c2ccccc2)CC1 (stereo not given),-0.4709
2,O=C(CCc1ccncc1)Nc1ccc(OCC2CCOCC2)cc1,5.919
3,O=c1[nH]c(N2CCN(C3CC3)CC2)nc2c1cnn2-c1ccccc1,4.194
4,CCNc1c(C#N)c(=O)n(C)c(=O)n1C,7.391
5,CC1CN(Cc2ccccc2)CCCN1CCS(C)(=O)=O (stereo not given),-9.711
6,CCCc1noc(C(C)N2CCN(c3ccc(C#N)cn3)CC2)n1 (stereo not given),130.1
7,Cc1nc(C2CCCN2Cc2cc(Cl)c3c(c2)OCO3)no1 (stereo not given),-3.682
8,CCc1ncc2c(n1)CN(CC(=O)Nc1nnc(C)s1)CC2,-0.5205
9,Cc1occc1C(=O)NCCOc1ccc(C(F)(F)F)cn1,-9.163
10,Cn1cc(CNC2CCc3c(ccc(=O)n3Cc3ccncc3)C2)cn1.O=C(O)C(F)(F)F.O=C(O)C(F)(F)F (stereo not given),101.4
11,COCC1CC2(CCNCC2)CN1Cc1csc(C)n1.O=C(O)C(F)(F)F.O=C(O)C(F)(F)F (stereo not given),-1.413
12,O=C(CCc1ccc(Br)cc1)NCc1nnc[nH]1,-10.7
13,CC(C)N1CCc2c(c(COc3cccnc3)nn2CC2CC2)C1.O=C(O)C(F)(F)F.O=C(O)C(F)(F)F.O=C(O)C(F)(F)F,-5.827
14,Cc1cc(-c2cnn(CCNC(=O)Cc3ccccn3)c2C2CC2)on1,116.9
15,N[C@H]1CN(C(=O)CCc2cc(Cl)no2)C[C@@H]1c1ccccc1,0.8182
16,Cc1cc(C)n(CCC(=O)OCC(=O)N2CCc3sccc3C2)n1,1.296
17,Cc1cc(C)c(C(=O)N2CCc3c(ncn3CCc3ccccc3)C2)[nH]1,-5.733
18,COc1ccnc(NC2CCN(CC(=O)N3CCCC3)CC2)n1,-3.698
19,CCOc1ncnc2c1CCN(Cc1cccs1)CC2.O=C(O)C(F)(F)F,-4.6
20,COc1ccccc1N1CCN(C(=O)CCn2ccnc2C)CC1(C)C,3.273
21,Cc1nc(-c2nc(C(=O)N3CCOCC3)c3ccccn23)cn1C(C)C,-8.689
22,Cn1cncc1-c1nnc([C@H]2CCN(Cc3ccc(CO)o3)C2)o1,-1.062
23,Clc1ccc2nncc(N3CCCCC3)c2c1,-7.543
24,Cc1nnc(-c2cccc(C#N)c2)n1C1CCN(C2CC2)C1=O (stereo not given),99.28
25,CCSc1cc(C(=O)N(Cc2cnn(C)c2)C(C)C)ccn1,-10.41
26,Cn1cccc1-c1cc(C(=O)NCCCc2csc(N)n2)[nH]n1,-5.944
27,Cc1nc(NC(=O)c2c(-n3cnnn3)sc3c2CCC3)sc1C,89.24

row,Compound,Percent Effect [%]
1,Cc1cc(NC(=O)CN2CCN(c3nccs3)C(C)C2)n(C)n1 (stereo not given),-9.576
2,Cc1ccc(C(CNCc2ccc(C#N)cc2)N2CCOCC2)s1 (stereo not given),1.867
3,Cn1cncc1-c1nnc([C@H]2CCN(Cc3ncc[nH]3)C2)o1,-1.708
4,CC(C)NC(=O)N1CCN(c2ccc(Cl)nn2)C(=O)C1,110.8
5,Cc1nccc(C(=O)N2CCCN(Cc3cnn(C(C)C)c3)CC2)n1,5.245
6,COc1cccc(S(=O)(=O)NC(=O)CC2CCCO2)c1 (stereo not given),94.52
7,O=C(Nc1nccs1)NC1CCOc2ccccc21 (stereo not given),5.946
8,C1CN(c2nc(C3CC3)ns2)CCS1,2.674
9,NC1CCN(c2nccn3c(=O)[nH]nc23)CC1,124.1
10,CN1CCC(N(Cc2ccccc2)C(=O)c2nccn3ccnc23)CC1,3.341
11,CC(=O)NC1CCCN(C(=O)CNc2cccc(C)c2Cl)C1 (stereo not given),6.978
12,CCOCC1CN(C(=O)c2cnoc2C)Cc2cnn(C)c21.O=C(O)C(F)(F)F (stereo not given),112.3
13,COc1ccc(C(=O)N2CCN(C(=O)CCCc3cn[nH]c3)CC2)cc1,-2.583
14,CC(C)COC(=O)N1CCCN(Cc2nnc(C(C)(C)C)o2)CC1,-7.056
15,CC(C)c1nccn1CCC(=O)N1CCCCC1c1ccn[nH]1 (stereo not given),89.39
16,CN(C(=O)c1cccc(NCC(=O)O)c1)C(C1CC1)C1CC1,109.4
17,CO[C@H]1CN(C(C)C)C[C@@H]1NC(=O)c1cc(COc2ccccc2)[nH]n1,-19.38
18,N#Cc1cccc(C(=O)N2C[C@H](CO)C[C@H](CN3CCCC3)C2)c1,-1.985
19,CC(COc1ccccc1)NS(C)(=O)=O (stereo not given),-8.999
20,CCC[C@H]1CN(Cc2ccc(N(C)C)nc2)C[C@@H]1NC(=O)CCOC,-4.276
21,COC[C@@]12CCO[C@@H]1CCN(C(=O)C1CCSCC1)C2,-9.781
22,COCCN(CCN(C)C)C(=O)NC1CC1,-6.538
23,Oc1ccccc1N1CCN(c2ncnc3sc4c(c23)CCNC4)CC1,-35.6
24,CC(C)N1C[C@H](O)C[C@H]1c1nc(-c2ccc(OC(F)(F)F)cc2)no1,-2.832
25,O=C(O)C(c1cccc2c1OCC2)N1CCC(N2CCCC2)CC1 (stereo not given),-6.638
26,CN(Cc1cccs1)C1CCC[C@@H]2CN(C(=O)c3cccn3C)C[C@H]12 (stereo not given in full),17.98
27,O=C(NC1CC2(CCN(CCO)CC2)c2ccccc21)c1ccsc1.O=C(O)C(F)(F)F (stereo not given),-2.437

row,Compound,Percent Effect [%]
1,O=C(O)C(F)(F)F.O=C(O)C(F)(F)F.O=C1[C@@H]2CCN(Cc3ccccn3)C[C@@H]2OCCN1c1ccccc1,5.214
2,Cc1nc(C)n(CC2CN(c3nnc(C)c(C)c3C#N)CCO2)n1 (stereo not given),-9.439
3,CC(C)Cc1cc(C(=O)NCC(c2ccc(F)cc2)N(C)C)n(C)n1 (stereo not given),-14.68
4,COc1ccc(OC)c(CN(C)c2nc3c(cnn3C)c(=O)[nH]2)c1,-18.11
5,CCOc1ccccc1-c1noc(CN2CCOC(CN(C)C)C2)n1 (stereo not given),7.76
6,CC(C(=O)Nc1ncccn1)N1CCC(n2ccnc2)CC1 (stereo not given),-2.043
7,O=C(O)C(=O)O.c1cnc(-c2noc(C3CN(Cc4ccc5c(c4)CCO5)C3)n2)nc1,8.464
8,CCc1nc(CC(=O)N2CCN(c3cnccn3)CC2)cs1,8.255
9,Cn1c(CS(=O)(=O)Cc2cccc(Cl)c2)cc(=O)n(C)c1=O,7.085
10,CC(C)CN(CC(=O)O)C(=O)c1ccc(F)cc1,116.8
11,CCOCC(=O)NCCn1ccc(-c2ccccn2)n1,107
12,CN1CCCN(C(=O)c2cc3c(s2)CCN3C(=O)c2ccccc2)CC1,-3.728
13,Cc1csc(CNC(=O)NC(C)c2ccc3c(c2)CCC(=O)N3)n1 (stereo not given),108.8
14,O=C(c1ccoc1)N1CC[C@@H]2[C@@H](CC1)OCCN2c1cccnc1,-2.409
15,Cc1ccc(C(=O)NCCCNS(C)(=O)=O)cc1C,117.8
16,CC(C)CN1CCN(C(=O)NCc2cccnc2-n2cccn2)CC1,4.797
17,CNC(=O)C1(CCCc2cccnc2)CCCCN1 (stereo not given),-7.533
18,Cc1noc(NCc2ccc(F)cc2)n1,5.861
19,COCCOCC(=O)N1CCC(O)(c2ccc3nc(C)ccc3c2)CC1,1.515
20,CN(C)CCn1c([C@@H]2CCCO2)cc2cccnc21.Cl,90.46
21,NC(=O)c1cc2c(nc1N1C[C@H]3OC(=O)N(C4CCCC4)[C@H]3C1)CCC2,94.23
22,CNC(=O)CCc1cc(C2CCCCN2C(C)C)nc(C)n1 (stereo not given),119
23,COCc1ccccc1C(=O)N1CCC(CNC(=O)OC(C)(C)C)C1 (stereo not given),-8.221
24,Cc1cc(C)n(C2CCN(S(=O)(=O)N3CCOCC3)CC2)n1,108
